# What was measured:
# [1] = biological target: T1, Ephrin type-A receptor 3 (Homo sapiens) (UniProt P29320); conditions: at 10 µM
# T1 sequence (whole entry): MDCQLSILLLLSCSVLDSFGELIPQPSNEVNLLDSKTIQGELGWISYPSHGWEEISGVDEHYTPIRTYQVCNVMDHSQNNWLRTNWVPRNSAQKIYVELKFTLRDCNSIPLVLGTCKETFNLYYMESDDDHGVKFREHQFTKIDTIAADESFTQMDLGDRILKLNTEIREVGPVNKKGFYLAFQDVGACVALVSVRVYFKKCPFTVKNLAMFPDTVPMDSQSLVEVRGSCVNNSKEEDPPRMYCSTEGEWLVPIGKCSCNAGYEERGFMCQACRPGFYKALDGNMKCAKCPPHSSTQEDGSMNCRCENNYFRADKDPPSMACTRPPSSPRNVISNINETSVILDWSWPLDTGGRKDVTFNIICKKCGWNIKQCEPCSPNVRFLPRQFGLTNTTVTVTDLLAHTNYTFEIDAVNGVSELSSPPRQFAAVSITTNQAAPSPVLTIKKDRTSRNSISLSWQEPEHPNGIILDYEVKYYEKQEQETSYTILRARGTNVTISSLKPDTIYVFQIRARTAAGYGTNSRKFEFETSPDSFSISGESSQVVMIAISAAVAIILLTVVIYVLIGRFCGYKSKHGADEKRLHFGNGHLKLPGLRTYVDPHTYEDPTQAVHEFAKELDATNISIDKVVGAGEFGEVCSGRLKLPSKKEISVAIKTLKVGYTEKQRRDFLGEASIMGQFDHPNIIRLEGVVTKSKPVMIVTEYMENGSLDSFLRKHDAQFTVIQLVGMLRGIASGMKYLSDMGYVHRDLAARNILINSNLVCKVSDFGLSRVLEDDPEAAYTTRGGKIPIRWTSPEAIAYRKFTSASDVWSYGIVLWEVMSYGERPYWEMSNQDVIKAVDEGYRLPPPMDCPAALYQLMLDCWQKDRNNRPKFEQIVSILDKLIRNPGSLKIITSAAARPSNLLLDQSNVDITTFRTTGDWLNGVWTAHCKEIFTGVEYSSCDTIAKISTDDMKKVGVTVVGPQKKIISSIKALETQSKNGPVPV
# [2] = biological target: Ephrin type-A receptor 4 (Homo sapiens) (UniProt P54764); conditions: at 1 µM
# Ephrin type-A receptor 4 (Homo sapiens), sequence (P54764 whole entry): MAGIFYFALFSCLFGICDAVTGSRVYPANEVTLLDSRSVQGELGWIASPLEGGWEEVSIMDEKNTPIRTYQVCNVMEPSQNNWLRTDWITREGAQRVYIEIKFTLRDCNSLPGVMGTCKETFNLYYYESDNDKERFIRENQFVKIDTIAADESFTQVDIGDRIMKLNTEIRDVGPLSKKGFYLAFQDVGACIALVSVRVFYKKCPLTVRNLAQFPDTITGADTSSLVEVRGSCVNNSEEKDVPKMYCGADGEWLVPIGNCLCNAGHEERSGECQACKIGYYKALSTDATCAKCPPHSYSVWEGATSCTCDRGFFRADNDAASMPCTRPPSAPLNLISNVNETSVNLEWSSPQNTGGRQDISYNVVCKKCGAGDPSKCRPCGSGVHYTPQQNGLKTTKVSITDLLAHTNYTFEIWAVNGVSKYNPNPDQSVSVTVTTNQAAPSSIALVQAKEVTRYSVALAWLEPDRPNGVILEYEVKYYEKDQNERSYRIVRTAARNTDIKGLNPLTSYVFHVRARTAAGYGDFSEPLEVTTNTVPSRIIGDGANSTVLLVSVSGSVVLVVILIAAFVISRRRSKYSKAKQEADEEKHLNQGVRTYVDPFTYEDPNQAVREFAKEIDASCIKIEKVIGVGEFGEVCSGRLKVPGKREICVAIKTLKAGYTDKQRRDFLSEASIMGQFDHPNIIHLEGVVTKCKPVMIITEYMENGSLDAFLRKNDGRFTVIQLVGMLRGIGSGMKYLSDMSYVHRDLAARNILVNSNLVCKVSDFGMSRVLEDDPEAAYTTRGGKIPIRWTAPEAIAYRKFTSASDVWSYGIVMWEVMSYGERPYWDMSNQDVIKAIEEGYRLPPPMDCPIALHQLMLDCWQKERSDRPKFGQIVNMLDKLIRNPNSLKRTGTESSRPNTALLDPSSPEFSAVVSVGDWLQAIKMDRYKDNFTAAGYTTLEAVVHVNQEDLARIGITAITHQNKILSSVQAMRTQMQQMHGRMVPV
# [3] = biological target: Ephrin type-A receptor 4 (Homo sapiens) (UniProt P54764); conditions: at 10 µM
# [4] = biological target: Ephrin type-A receptor 5 (Homo sapiens) (UniProt P54756); conditions: at 1 µM
# Ephrin type-A receptor 5 (Homo sapiens), sequence (P54756 whole entry): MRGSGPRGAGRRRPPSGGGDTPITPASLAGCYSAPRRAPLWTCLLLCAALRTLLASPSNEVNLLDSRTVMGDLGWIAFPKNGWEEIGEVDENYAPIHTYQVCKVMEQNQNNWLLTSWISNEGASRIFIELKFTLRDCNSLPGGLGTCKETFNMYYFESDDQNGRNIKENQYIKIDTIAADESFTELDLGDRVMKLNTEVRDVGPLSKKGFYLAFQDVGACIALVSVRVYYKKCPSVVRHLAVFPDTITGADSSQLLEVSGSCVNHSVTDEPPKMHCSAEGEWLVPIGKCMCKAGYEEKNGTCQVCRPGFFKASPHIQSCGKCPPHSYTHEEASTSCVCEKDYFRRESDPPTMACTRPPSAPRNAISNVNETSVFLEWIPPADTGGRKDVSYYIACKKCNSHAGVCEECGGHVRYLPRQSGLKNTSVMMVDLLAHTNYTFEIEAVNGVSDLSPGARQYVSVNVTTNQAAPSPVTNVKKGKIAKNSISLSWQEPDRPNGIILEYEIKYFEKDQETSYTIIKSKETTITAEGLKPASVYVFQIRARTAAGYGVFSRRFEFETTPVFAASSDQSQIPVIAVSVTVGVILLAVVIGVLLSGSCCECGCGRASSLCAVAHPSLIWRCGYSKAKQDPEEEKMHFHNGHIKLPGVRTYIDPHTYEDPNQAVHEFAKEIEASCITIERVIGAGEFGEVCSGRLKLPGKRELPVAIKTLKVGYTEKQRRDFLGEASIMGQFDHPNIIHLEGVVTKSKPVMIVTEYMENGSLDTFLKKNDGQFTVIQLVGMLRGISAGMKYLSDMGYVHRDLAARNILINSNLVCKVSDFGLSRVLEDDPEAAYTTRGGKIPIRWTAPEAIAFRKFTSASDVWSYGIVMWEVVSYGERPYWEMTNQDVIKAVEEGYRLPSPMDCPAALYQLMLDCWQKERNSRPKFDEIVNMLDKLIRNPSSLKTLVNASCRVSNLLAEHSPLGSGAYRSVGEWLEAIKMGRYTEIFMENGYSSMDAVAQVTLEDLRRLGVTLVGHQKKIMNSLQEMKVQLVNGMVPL
# [5] = biological target: Ephrin type-A receptor 5 (Homo sapiens) (UniProt P54756); conditions: at 10 µM
# [6] = biological target: Ephrin type-A receptor 7 (Homo sapiens) (UniProt Q15375); conditions: at 10 µM
# Ephrin type-A receptor 7 (Homo sapiens), sequence (Q15375 28-998 limits assumed): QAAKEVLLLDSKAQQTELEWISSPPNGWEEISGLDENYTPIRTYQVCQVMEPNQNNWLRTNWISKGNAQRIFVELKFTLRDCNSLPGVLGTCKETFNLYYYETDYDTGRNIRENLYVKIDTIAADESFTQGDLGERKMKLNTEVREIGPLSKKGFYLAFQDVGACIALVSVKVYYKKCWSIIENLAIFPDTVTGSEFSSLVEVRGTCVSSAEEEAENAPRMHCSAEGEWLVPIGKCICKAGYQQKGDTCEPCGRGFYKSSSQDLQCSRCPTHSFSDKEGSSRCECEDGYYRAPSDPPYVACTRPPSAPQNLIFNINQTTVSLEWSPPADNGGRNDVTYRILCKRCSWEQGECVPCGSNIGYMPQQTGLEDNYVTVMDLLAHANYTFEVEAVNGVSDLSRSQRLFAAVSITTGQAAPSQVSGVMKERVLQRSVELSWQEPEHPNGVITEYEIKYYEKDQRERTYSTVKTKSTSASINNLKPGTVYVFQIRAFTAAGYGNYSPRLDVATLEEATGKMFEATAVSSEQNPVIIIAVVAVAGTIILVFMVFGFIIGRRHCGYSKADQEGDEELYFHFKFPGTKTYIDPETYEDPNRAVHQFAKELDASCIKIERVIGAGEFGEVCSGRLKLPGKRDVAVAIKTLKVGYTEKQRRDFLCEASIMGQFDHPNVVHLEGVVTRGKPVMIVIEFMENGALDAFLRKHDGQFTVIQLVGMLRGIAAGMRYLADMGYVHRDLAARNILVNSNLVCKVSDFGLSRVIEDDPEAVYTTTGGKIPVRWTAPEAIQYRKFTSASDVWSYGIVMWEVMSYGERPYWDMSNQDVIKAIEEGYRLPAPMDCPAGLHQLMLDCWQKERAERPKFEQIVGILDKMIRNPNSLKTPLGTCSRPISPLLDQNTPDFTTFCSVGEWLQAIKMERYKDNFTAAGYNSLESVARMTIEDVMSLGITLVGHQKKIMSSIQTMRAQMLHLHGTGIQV
# [7] = biological target: T2, Ephrin type-A receptor 8 (Homo sapiens) (UniProt P29322); conditions: at 1 µM
# T2 sequence (whole entry): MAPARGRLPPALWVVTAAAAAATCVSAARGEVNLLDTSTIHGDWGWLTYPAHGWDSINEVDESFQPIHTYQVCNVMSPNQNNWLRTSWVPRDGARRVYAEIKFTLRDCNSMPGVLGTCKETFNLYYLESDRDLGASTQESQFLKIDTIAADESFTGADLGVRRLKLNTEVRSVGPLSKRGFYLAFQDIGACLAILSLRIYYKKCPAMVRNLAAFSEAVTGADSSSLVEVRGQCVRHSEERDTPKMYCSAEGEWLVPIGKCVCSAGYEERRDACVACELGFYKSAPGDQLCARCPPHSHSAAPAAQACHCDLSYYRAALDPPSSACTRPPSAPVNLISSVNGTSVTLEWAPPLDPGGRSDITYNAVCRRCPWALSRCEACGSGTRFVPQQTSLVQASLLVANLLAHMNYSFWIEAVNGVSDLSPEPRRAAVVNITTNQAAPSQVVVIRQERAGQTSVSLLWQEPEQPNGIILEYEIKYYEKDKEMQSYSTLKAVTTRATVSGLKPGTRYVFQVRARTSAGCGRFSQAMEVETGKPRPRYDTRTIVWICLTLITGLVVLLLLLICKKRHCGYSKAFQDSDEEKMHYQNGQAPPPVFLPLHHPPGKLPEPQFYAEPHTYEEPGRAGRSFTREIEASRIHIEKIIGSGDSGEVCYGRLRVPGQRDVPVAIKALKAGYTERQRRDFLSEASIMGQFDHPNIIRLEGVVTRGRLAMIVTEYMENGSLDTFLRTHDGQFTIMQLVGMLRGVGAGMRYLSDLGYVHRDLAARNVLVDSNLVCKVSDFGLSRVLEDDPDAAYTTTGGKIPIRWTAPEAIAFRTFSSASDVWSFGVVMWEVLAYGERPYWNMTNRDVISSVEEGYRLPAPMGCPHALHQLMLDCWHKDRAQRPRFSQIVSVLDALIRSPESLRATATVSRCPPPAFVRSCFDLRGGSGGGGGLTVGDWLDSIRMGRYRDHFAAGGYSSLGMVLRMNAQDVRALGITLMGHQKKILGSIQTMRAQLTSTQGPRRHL
# [8] = biological target: T3, Ephrin type-B receptor 1 (Homo sapiens) (UniProt P54762); conditions: at 1 µM
# T3 sequence (whole entry): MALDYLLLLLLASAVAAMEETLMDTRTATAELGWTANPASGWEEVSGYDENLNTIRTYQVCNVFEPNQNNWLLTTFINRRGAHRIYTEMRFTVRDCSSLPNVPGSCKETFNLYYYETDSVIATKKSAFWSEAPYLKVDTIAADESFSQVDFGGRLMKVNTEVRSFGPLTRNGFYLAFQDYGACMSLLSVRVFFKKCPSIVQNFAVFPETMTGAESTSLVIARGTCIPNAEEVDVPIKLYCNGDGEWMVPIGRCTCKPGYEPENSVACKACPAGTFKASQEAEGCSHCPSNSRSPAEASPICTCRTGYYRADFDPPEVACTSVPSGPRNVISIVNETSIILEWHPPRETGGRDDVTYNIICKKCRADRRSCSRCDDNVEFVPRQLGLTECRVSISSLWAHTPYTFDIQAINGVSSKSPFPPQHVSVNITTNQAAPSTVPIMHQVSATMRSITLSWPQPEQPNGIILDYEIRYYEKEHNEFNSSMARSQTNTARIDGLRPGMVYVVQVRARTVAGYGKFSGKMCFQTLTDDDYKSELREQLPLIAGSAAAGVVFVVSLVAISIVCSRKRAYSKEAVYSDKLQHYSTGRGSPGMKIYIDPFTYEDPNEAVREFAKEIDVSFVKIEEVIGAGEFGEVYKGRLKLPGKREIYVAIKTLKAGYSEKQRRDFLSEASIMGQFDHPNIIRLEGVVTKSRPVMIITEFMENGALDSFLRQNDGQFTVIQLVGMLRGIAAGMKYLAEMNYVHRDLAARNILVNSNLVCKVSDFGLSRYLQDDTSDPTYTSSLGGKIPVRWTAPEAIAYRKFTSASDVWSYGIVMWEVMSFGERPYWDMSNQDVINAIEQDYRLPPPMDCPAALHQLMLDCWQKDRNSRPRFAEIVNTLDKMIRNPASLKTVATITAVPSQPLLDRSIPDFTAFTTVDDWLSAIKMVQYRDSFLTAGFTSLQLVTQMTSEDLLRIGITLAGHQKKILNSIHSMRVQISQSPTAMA
# [9] = biological target: T3, Ephrin type-B receptor 1 (Homo sapiens); conditions: at 10 µM
# [10] = biological target: T4, Ephrin type-B receptor 2 (Homo sapiens) (UniProt P29323); conditions: at 1 µM
# T4 sequence (whole entry): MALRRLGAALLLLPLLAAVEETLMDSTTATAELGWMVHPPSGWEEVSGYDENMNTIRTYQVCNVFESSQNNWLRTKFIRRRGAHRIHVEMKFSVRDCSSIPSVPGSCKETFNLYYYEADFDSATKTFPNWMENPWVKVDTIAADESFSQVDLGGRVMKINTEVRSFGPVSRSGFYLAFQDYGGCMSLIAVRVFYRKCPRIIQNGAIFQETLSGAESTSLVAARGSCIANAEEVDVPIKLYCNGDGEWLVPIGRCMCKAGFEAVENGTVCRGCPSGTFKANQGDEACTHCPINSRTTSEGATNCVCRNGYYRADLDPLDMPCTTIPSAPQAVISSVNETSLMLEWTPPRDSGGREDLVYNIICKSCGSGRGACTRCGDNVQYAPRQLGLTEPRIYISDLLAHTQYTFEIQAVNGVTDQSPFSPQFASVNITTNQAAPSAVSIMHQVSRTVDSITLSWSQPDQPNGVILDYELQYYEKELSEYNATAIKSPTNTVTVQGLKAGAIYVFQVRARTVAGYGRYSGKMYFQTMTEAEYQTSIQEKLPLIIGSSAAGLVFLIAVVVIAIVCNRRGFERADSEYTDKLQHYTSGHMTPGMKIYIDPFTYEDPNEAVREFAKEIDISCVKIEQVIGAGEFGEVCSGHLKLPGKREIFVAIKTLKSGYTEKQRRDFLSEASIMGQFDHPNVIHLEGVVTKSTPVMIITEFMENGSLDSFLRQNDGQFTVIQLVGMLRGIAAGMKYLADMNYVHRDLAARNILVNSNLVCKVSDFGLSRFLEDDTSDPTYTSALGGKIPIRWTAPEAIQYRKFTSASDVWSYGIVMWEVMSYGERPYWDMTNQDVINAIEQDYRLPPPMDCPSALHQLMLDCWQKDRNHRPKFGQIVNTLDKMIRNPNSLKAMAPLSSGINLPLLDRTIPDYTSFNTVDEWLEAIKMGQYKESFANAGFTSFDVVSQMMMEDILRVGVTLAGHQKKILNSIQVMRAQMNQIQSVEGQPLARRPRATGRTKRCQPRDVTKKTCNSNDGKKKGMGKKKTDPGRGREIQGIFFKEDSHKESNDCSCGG
# [11] = biological target: T4, Ephrin type-B receptor 2 (Homo sapiens); conditions: at 10 µM
# [12] = biological target: T5, Ephrin type-B receptor 3 (Homo sapiens) (UniProt P54753); conditions: at 1 µM
# T5 sequence (whole entry): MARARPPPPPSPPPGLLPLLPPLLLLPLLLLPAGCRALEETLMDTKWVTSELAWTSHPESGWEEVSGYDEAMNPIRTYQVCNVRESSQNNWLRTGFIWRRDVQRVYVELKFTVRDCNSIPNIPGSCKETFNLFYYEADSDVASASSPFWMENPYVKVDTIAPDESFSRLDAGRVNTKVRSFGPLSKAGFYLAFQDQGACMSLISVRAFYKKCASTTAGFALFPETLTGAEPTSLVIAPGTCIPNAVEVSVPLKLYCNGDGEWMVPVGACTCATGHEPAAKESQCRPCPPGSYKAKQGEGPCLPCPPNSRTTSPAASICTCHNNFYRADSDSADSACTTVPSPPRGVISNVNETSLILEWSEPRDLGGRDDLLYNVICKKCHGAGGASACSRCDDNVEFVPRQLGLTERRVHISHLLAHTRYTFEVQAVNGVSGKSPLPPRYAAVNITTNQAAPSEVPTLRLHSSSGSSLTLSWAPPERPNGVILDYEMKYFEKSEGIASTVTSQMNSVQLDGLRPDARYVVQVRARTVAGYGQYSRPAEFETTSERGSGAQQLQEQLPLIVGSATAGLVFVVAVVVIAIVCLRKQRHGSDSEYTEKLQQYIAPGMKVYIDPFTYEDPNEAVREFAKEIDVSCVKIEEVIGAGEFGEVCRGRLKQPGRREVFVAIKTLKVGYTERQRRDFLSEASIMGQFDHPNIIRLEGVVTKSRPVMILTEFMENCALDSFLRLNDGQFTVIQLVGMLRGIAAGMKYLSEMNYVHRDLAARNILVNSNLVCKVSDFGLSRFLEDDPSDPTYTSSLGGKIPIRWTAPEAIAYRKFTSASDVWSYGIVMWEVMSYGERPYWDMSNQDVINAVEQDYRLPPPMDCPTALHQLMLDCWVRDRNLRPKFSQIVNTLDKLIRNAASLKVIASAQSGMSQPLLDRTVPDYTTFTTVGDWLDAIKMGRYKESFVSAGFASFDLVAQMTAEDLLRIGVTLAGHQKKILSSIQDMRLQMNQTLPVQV
# [13] = biological target: T5, Ephrin type-B receptor 3 (Homo sapiens); conditions: at 10 µM
# [14] = biological target: T6, Ephrin type-B receptor 4 (Homo sapiens) (UniProt P54760); conditions: at 1 µM
# T6 sequence (whole entry): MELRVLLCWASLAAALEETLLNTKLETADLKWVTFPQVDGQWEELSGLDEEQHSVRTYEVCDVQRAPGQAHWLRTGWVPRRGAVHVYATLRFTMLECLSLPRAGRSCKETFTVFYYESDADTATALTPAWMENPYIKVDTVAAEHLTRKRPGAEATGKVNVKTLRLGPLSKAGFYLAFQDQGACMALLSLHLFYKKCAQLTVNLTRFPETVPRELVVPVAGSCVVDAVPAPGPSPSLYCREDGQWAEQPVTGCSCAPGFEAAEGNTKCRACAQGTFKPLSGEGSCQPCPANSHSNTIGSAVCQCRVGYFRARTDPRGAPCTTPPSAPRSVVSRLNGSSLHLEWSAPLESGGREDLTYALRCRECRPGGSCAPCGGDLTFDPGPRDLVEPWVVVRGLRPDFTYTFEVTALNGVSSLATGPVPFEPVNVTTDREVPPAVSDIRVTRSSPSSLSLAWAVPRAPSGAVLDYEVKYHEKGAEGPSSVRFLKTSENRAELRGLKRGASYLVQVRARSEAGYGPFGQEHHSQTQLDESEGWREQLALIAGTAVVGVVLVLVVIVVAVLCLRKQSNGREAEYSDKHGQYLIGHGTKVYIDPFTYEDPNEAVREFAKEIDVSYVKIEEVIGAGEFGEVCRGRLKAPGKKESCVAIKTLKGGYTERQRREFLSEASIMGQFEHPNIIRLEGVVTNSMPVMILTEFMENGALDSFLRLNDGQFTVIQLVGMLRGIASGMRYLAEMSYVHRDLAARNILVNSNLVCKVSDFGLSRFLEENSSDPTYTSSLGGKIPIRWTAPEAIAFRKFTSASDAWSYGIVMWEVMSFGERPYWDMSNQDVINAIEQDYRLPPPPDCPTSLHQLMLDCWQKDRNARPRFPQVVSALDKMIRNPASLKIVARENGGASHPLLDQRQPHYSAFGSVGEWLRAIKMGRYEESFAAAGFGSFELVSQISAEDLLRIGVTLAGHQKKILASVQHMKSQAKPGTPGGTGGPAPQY
# [15] = biological target: T6, Ephrin type-B receptor 4 (Homo sapiens); conditions: at 10 µM
# [16] = biological target: Receptor tyrosine-protein kinase erbB-4 (Homo sapiens) (UniProt Q15303); conditions: at 1 µM
# Receptor tyrosine-protein kinase erbB-4 (Homo sapiens), sequence (Q15303 whole entry): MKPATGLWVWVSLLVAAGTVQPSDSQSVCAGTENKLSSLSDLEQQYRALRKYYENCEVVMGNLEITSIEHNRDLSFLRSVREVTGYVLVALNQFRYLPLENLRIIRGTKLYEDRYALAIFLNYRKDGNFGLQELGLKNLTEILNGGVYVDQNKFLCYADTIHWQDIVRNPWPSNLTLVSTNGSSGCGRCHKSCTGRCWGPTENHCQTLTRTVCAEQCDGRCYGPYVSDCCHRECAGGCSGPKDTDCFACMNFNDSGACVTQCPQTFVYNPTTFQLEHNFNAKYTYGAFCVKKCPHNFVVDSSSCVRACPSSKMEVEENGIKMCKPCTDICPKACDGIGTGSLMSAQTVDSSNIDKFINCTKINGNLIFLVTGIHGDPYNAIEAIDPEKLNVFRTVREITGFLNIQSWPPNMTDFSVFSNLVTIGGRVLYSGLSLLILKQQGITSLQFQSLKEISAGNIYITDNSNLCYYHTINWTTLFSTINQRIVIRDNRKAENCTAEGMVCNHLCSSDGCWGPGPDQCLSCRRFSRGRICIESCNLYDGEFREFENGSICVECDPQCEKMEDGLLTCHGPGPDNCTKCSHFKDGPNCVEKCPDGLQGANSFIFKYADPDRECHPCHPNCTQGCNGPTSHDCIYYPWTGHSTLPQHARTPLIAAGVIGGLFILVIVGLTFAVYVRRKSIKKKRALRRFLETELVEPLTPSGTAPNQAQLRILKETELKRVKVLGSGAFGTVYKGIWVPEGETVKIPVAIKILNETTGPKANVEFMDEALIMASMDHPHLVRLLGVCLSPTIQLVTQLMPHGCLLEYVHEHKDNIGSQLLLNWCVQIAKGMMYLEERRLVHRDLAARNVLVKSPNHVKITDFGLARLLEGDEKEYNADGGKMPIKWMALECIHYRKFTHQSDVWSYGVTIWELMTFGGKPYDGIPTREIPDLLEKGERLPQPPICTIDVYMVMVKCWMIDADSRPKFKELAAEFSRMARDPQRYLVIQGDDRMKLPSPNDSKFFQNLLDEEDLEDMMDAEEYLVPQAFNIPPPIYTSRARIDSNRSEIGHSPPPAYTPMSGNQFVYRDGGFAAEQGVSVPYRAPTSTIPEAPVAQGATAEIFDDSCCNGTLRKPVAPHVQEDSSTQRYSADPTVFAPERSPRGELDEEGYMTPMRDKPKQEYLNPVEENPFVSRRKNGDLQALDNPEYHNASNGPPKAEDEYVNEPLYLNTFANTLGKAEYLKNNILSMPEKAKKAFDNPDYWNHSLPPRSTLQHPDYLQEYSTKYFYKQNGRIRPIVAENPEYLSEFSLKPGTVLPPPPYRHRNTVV
# [17] = biological target: Receptor tyrosine-protein kinase erbB-4 (Homo sapiens) (UniProt Q15303); conditions: at 10 µM
# [18] = biological target: Focal adhesion kinase 1 (Homo sapiens) (UniProt Q05397); conditions: at 1 µM
smiles,measurement,setting,value
O=[N+]([O-])c1ccc(-c2nc(-c3ccc(F)cc3)c(-c3ccncc3)[nH]2)cc1,residual activity,[1],90%
same,residual activity,[2],105%
same,residual activity,[3],107%
same,residual activity,[4],100%
same,residual activity,[5],94%
same,residual activity,[6],101%
same,residual activity,[7],93%
same,residual activity,[8],103%
same,residual activity,[9],94%
same,residual activity,[10],111%
same,residual activity,[11],109%
same,residual activity,[12],126% (inactive)
same,residual activity,[13],82%
same,residual activity,[14],89%
same,residual activity,[15],76%
same,residual activity,[16],76%
same,residual activity,[17],75%
same,residual activity,[18],107%

# Source: ChEMBL document CHEMBL2218924, “A broad activity screen in support of a chemogenomic map for kinase signalling research and drug discovery” (Biochem J, 2013)
